Experimental data from PubChem BioAssay AID1159580 (chemical genetic matrix, 2015).
Where “and” joins values, the source holds several entries; their conditions need not be identical. Identical values can stand only once. Among all 5,500 compounds or so, about 2,000 (36%) were called active. Inconclusive results (about 18%) are left out. Rule as the data show it: active = normalized growth mostly below about 0.91 (no sharp cut-off); inconclusive = no clear call, values can overlap the other calls; inactive = mostly above about 0.92. Some of the results follow.

Test: chemical genetic growth profiling, strain panel (AID 1159580);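 also: tested at 20 µM; growth read once vehicle control cultures reached saturation at 30 °C; 1 = growth at the plate median or of vehicle wells; lower values mean less growth of the strain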
Settings: S. cerevisiae deletion strains, growth OD

Measured: normalized growth

CC1=CC2C(CC1=O)C(C)=CCC2C(C)C (configuration not stated)
active: locus YDL185W, strain tfp1, stronger effect = lower value 0.83 | locus YDL192W, strain arf1, stronger effect = lower value 0.769 | locus YDR392W, strain spt3, stronger effect = lower value 0.594 | locus YDR502C, strain sam2, stronger effect = lower value 0.895 | locus YEL061C, strain CIN8, stronger effect = lower value 0.911 | locus YGL086W, strain mad1, stronger effect = lower value 0.888 | locus YGR135W, strain pre9, stronger effect = lower value 0.881 | locus YKR001C, strain vps1, stronger effect = lower value 0.623 | locus YLR330W, strain CHS5, stronger effect = lower value 0.873 | locus YLR371W, strain rom2, stronger effect = lower value 0.841 | locus YLR418C, strain cdc73, stronger effect = lower value 0.687 | locus YMR223W, strain ubp8, stronger effect = lower value 0.901 | locus YNL071W, strain lat1, stronger effect = lower value 0.913 | locus YNR052C, strain pop2, stronger effect = lower value 0.895 | locus YOR184W, strain ser1, stronger effect = lower value 0.634 | locus YPL051W, strain arl3, stronger effect = lower value 0.886 | strain wtn01, stronger effect = lower value 0.898
inactive: locus YAL021C, strain ccr4, stronger effect = lower value 1.02 | locus YAL026C, strain drs2, stronger effect = lower value 0.996 | locus YAL030W, strain snc1, stronger effect = lower value 1 | locus YBL061C, strain skt5, stronger effect = lower value 1.02 | locus YBR009C, strain hhf1, stronger effect = lower value 0.98 | locus YBR021W, strain FUR4, stronger effect = lower value 0.923 | locus YBR023C, strain chs3, stronger effect = lower value 0.992 | locus YBR171W, strain sec66, stronger effect = lower value 1 | locus YBR229C, strain ROT2, stronger effect = lower value 1.01 | locus YBR231C, strain swc5, stronger effect = lower value 0.998 | locus YBR279W, strain paf1, stronger effect = lower value 1 | locus YCL011C, strain gbp2, stronger effect = lower value 1.01 | locus YCL016C, strain dcc1, stronger effect = lower value 1.01 | locus YCL029C, strain bik1, stronger effect = lower value 0.976 | locus YCL061C, strain MRC1, stronger effect = lower value 0.991 | locus YCL069W, strain vba3, stronger effect = lower value 1.01 | locus YCR088W, strain abp1, stronger effect = lower value 1 | locus YDL005C, strain med2, stronger effect = lower value 1.02 | locus YDL035C, strain GPR1, stronger effect = lower value 0.96 | locus YDL040C, strain nat1, stronger effect = lower value 1.01 | locus YDL074C, strain BRE1, stronger effect = lower value 0.902 | locus YDL101C, strain DUN1, stronger effect = lower value 0.966 | locus YDR001C, strain nth1, stronger effect = lower value 0.996 | locus YDR069C, strain doa4, stronger effect = lower value 1.02 | locus YDR101C, strain arx1, stronger effect = lower value 0.929 | locus YDR137W, strain rgp1, stronger effect = lower value 0.896 | locus YDR159W, strain sac3, stronger effect = lower value 1.01 | locus YDR162C, strain NBP2, stronger effect = lower value 0.92 | locus YDR195W, strain ref2 0.977 | locus YDR297W, strain sur2, stronger effect = lower value 1.02 | locus YDR318W, strain mcm21, stronger effect = lower value 0.946 | locus YDR334W, strain swr1, stronger effect = lower value 1.01 | locus YDR335W, strain msn5, stronger effect = lower value 1.01 | locus YDR388W, stronger effect = lower value 0.987 | locus YEL003W, strain gim4, stronger effect = lower value 1.02 | locus YEL037C, strain rad23, stronger effect = lower value 0.997 | locus YEL061C, strain CIN8 (second series), stronger effect = lower value 1.01 | locus YER015W, strain faa2, stronger effect = lower value 1 | locus YER016W, strain bim1, stronger effect = lower value 1.01 | locus YER110C, stronger effect = lower value 1.01 | locus YER111C, strain swi4, stronger effect = lower value 0.996 | locus YER155C, strain BEM2 (second series), stronger effect = lower value 0.98 | locus YER155C, strain BEM2, stronger effect = lower value 0.948 | locus YER167W, strain BCK2, stronger effect = lower value 0.937 | locus YFR010W, strain ubp6, stronger effect = lower value 1 | locus YGL078C, strain dbp3, stronger effect = lower value 0.943 | locus YGL167C, strain pmr1, stronger effect = lower value 1.01 | locus YGL173C, strain kem1, stronger effect = lower value 1.01 | locus YGL227W, strain vid30, stronger effect = lower value 1.01 | locus YGL240W, strain doc1, stronger effect = lower value 0.998 | locus YGL248W, strain PDE1, stronger effect = lower value 0.952 | locus YGL253W, strain hxk2, stronger effect = lower value 1 | locus YGR252W, strain gcn5, stronger effect = lower value 0.972 | locus YHR013C, strain ard1, stronger effect = lower value 1.03 | locus YHR027C, strain rpn1, stronger effect = lower value 1.01 | locus YHR079C, strain IRE1 (second series), stronger effect = lower value 0.989 | locus YHR079C, strain IRE1, stronger effect = lower value 0.96 | locus YHR094C, strain hxt1, stronger effect = lower value 0.989 | locus YHR129C, strain ARP1, stronger effect = lower value 0.95 | locus YHR142W, strain chs7, stronger effect = lower value 0.981 | locus YHR200W, strain rpn10, stronger effect = lower value 0.968 | locus YIL066C, strain RNR3, stronger effect = lower value 0.9 | locus YIL073C, strain SPO22, stronger effect = lower value 0.91 | locus YIL125W, strain kgd1, stronger effect = lower value 0.934 | locus YIR030C, strain dcg1, stronger effect = lower value 0.979 | locus YJL092W, strain hpr5, stronger effect = lower value 0.998 | locus YJL095W, strain BCK1 (second series), stronger effect = lower value 1.01 | locus YJL095W, strain BCK1, stronger effect = lower value 0.808 and 0.979 | locus YJL115W, strain asf1, stronger effect = lower value 1.01 | locus YJL129C, strain trk1, stronger effect = lower value 1 | locus YJL134W, strain LCB3, stronger effect = lower value 1.02 | locus YJL154C, strain vps35, stronger effect = lower value 1.01 | locus YJL164C, strain tpk1, stronger effect = lower value 0.994 | locus YJL166W, strain qcr8, stronger effect = lower value 0.978 | locus YJL168C, strain set2, stronger effect = lower value 0.978 | locus YJL187C, strain SWE1 (second series), stronger effect = lower value 0.971 | locus YJL187C, strain SWE1, stronger effect = lower value 1 | locus YJR043C, strain POL32, stronger effect = lower value 0.98 | locus YJR066W, strain TOR1, stronger effect = lower value 0.949 | locus YKL009W, strain mrt4, stronger effect = lower value 0.945 | locus YKL068W, stronger effect = lower value 0.978 | locus YKL085W, strain MDH1 (second series), stronger effect = lower value 0.932 | locus YKL085W, strain MDH1, stronger effect = lower value 0.932 | locus YKL160W, strain elf1, stronger effect = lower value 0.992 | locus YKR026C, strain gcn3, stronger effect = lower value 0.983 | locus YKR091W, strain srl3, stronger effect = lower value 1.01 | locus YLL001W, strain dnm1, stronger effect = lower value 0.998 | locus YLL026W, stronger effect = lower value 1.01 | locus YLL041C, strain sdh2, stronger effect = lower value 1 | locus YLR027C, strain aat2, stronger effect = lower value 0.997 | locus YLR039C, strain RIC1, stronger effect = lower value 0.717 | locus YLR058C, strain SHM2, stronger effect = lower value 0.994 | locus YLR102C, strain apc9, stronger effect = lower value 0.985 | locus YLR113W, strain HOG1, stronger effect = lower value 0.968 | locus YLR221C, strain rsa3, stronger effect = lower value 0.979 | locus YLR258W, strain gsy2, stronger effect = lower value 1 | locus YLR262C, strain YPT6 (second series), stronger effect = lower value 0.896 | locus YLR262C, strain YPT6, stronger effect = lower value 0.709 | locus YLR268W, strain sec22, stronger effect = lower value 0.923 | locus YLR320W, strain mms22, stronger effect = lower value 0.9 | locus YLR342W, strain FKS1 (second series), stronger effect = lower value 0.864 | locus YLR342W, strain FKS1, stronger effect = lower value 1.01 | locus YLR357W, strain rsc2, stronger effect = lower value 1.03 | locus YLR370C, strain arc18, stronger effect = lower value 1.02 | locus YLR384C, strain iki3, stronger effect = lower value 1 | locus YML016C, strain PPZ1, stronger effect = lower value 1.01 | locus YML032C, strain rad52, stronger effect = lower value 0.948 | locus YML120C, strain ndi1, stronger effect = lower value 1 | locus YML124C, strain tub3, stronger effect = lower value 0.985 | locus YMR058W, strain fet3, stronger effect = lower value 1.01 | locus YMR078C, strain ctf18, stronger effect = lower value 0.974 | locus YMR125W, strain sto1, stronger effect = lower value 1.01 | locus YMR129W, stronger effect = lower value 1.03 | locus YMR205C, strain PFK2, stronger effect = lower value 0.966 | locus YMR231W, strain pep5, stronger effect = lower value 0.984 | locus YMR307W, strain GAS1, stronger effect = lower value 0.795 | locus YNL067W, strain RPL9B, stronger effect = lower value 0.986 | locus YNL183C, strain NPR1, stronger effect = lower value 0.96 | locus YNL209W, strain ssb2, stronger effect = lower value 1.01 | locus YNL233W, strain BNI4, stronger effect = lower value 0.874 | locus YNL248C, strain rpa49, stronger effect = lower value 0.997 | locus YNL250W, strain rad50, stronger effect = lower value 0.956 | locus YNL271C, strain bni1, stronger effect = lower value 0.936 | locus YNL298W, strain CLA4, stronger effect = lower value 0.924 | locus YNL307C, strain MCK1, stronger effect = lower value 0.914 | locus YNL322C, strain KRE1 (second series), stronger effect = lower value 1.01 | locus YNL322C, strain KRE1, stronger effect = lower value 1 | locus YNR049C, strain mso1, stronger effect = lower value 1.01 | locus YOL006C, strain TOP1, stronger effect = lower value 0.683 | locus YOL012C, strain htz1 0.956 | locus YOL147C, strain pex11, stronger effect = lower value 0.945 | locus YOR001W, strain rrp6, stronger effect = lower value 0.984 | locus YOR061W, strain CKA2, stronger effect = lower value 0.967 | locus YOR069W, strain VPS5, stronger effect = lower value 0.978 | locus YOR070C, strain gyp1, stronger effect = lower value 0.992 | locus YOR080W, strain dia2, stronger effect = lower value 1.01 | locus YOR083W, strain WHI5, stronger effect = lower value 0.966 | locus YOR106W, strain vam3, stronger effect = lower value 0.973 | locus YOR136W, strain idh2, stronger effect = lower value 0.959 | locus YOR144C, strain elg1, stronger effect = lower value 0.969 | locus YOR231W, strain MKK1, stronger effect = lower value 0.993 | locus YOR265W, strain rbl2, stronger effect = lower value 1.01 | locus YOR270C, strain vph1, stronger effect = lower value 0.844 | locus YOR290C, strain snf2, stronger effect = lower value 0.972 | locus YOR316C, strain cot1, stronger effect = lower value 0.983 | locus YPL055C, strain LGE1, stronger effect = lower value 0.938 | locus YPL078C, strain atp4, stronger effect = lower value 0.991 | locus YPL106C, strain sse1, stronger effect = lower value 1.01 | locus YPL240C, strain hsp82, stronger effect = lower value 1.02 | locus YPL256C, strain CLN2, stronger effect = lower value 0.957 | locus YPR119W, strain clb2, stronger effect = lower value 0.978 | locus YPR141C, strain kar3, stronger effect = lower value 0.973 | locus YPR163C, strain tif3, stronger effect = lower value 0.97 | locus YPR167C, strain met16, stronger effect = lower value 0.995
0.905 (active) and 0.973 (inactive): locus YHR030C, strain SLT2, stronger effect = lower value
